HP1b chromo inh – blocks HP1-beta chromodomain binding to methylated histone tails; 390,000 compounds, 0.56% hits; P83916; AlphaScreen HP1-beta / biotin-H3K9me3 peptide binding; AID 540317; Potency, µM (series often up to 114 µM), most hits filed as inhibitors; also: nearly all actives have a fitted effect of over 70% in size
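HP1-beta protein (50 nM final) preincubated 30 min at room temperature with biotinylated H3(1-18)K9me3 peptide (50 nM) in PBS pH 7.4, 0.01% Tween-20, then compound added for 30 min. AlphaScreen streptavidin donor/nickel chelate acceptor beads (10 ug/mL final), 30 min dark, luminescence read.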
JMJD2A Tudor – inhibitors of human JMJD2A Tudor domain | O75164 | AlphaScreen JMJD2A-Tudor / H3K4me3 peptide binding | Potency, µM (series often up to 114 µM), hits mostly inhibitors | 390,000 compounds, 4.4% hits | AID 504339; also: nearly all actives have a fitted effect of over 50% in size
G9a block – blocks human histone lysine methyltransferase G9a; Q96KQ7; G9a H3K9 monomethylation, AlphaScreen, 2 h; Potency, µM (doses to about 102 µM), usual class: inhibitors; 350,000 compounds, 8.8% hits; also: nearly all actives have a fitted effect of over 75% in size
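Quantitative HTS format: methyltransferase activity on a biotin-tagged H3K9 peptide is measured by AlphaScreen, using a rabbit anti-monomethyl-H3K9 antibody with streptavidin donor and anti-IgG acceptor beads. Final levels are 20 nM enzyme, 500 nM peptide, 20 uM SAM; 2 h RT.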
BAZ2B block – BAZ2B (human) inhibition; Potency, µM (top dose mostly 114 µM), actives largely listed as inhibitors; 360,000 compounds, 4.4% hits; AlphaScreen BAZ2B-H3K14Ac peptide displacement; Q9UIF8; also: nearly all actives have a fitted effect of over 60% in size
Target sequence (Q9UIF8 whole entry, looked up): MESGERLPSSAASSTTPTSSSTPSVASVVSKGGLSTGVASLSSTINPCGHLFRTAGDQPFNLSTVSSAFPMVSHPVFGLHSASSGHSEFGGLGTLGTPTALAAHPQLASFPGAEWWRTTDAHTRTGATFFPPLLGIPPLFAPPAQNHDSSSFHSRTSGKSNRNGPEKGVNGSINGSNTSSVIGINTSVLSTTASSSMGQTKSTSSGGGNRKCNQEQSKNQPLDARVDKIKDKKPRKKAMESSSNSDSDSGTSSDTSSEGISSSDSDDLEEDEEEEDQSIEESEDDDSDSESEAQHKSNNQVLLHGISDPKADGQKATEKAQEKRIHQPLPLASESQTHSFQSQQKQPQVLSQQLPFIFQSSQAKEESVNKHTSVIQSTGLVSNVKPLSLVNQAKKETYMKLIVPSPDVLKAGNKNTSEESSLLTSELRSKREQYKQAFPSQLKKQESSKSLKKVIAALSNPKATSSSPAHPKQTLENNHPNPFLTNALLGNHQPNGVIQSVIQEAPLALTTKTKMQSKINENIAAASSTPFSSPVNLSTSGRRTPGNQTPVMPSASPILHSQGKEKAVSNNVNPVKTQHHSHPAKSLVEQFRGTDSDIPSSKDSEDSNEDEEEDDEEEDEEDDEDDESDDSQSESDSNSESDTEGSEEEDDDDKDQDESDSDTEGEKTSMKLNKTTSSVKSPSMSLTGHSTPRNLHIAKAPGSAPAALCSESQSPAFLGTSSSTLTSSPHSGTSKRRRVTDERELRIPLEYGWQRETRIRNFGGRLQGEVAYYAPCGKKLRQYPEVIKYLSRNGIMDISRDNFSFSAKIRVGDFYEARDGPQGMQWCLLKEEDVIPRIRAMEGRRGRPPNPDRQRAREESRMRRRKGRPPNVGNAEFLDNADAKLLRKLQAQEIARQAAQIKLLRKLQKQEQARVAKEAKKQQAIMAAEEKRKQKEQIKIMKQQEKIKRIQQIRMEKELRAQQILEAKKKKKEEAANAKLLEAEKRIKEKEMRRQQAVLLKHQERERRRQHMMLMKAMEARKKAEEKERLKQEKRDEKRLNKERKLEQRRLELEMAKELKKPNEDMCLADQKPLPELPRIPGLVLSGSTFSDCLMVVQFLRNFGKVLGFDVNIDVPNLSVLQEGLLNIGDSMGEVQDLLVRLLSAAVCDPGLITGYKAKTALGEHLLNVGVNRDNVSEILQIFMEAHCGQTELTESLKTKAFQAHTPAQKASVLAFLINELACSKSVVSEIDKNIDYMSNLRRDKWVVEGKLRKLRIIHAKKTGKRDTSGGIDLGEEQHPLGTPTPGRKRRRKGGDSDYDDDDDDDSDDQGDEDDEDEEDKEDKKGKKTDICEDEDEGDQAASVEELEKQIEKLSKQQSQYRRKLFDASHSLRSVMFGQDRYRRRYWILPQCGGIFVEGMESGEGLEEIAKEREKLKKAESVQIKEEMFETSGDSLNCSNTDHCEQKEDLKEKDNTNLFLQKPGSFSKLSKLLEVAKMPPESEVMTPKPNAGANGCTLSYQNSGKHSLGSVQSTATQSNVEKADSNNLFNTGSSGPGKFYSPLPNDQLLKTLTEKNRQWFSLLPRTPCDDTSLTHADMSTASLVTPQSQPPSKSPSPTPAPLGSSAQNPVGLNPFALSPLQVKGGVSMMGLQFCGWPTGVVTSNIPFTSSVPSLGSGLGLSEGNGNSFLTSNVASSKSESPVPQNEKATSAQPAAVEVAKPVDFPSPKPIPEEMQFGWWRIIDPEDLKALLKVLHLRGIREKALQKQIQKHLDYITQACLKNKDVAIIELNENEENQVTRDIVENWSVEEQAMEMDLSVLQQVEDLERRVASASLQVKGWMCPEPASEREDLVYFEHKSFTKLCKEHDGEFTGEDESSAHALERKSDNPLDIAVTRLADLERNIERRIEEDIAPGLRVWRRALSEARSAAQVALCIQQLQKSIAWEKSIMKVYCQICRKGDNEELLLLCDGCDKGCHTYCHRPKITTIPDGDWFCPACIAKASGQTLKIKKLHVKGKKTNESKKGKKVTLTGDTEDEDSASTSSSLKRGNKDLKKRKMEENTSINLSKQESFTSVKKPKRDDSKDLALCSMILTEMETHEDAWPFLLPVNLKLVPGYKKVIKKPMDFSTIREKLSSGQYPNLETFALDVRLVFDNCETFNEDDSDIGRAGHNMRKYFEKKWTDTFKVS
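BAZ2B 50 nM plus b-H3(5-23)K14Ac 50 nM, PBS pH 7.4/0.01% Tween-20, 30 min RT; compound added (max 110 uM), 30 min RT; streptavidin donor/Ni-chelate acceptor beads 10 ug/mL final, 20 min dark; AlphaScreen read.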
CtBP-E1A inh – blocks the CtBP interaction with E1A; AlphaScreen GST-E1A/His-CtBP binding, 1536-well; active compounds read low; 340,000 compounds, 0.49% hits; activity change, % (no concentration beside the values); in the data active = activity change below about -65%; inconclusive = mostly about -30% to -63%
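AlphaScreen with 125 nM GST-E1A and 125 nM His-CtBP (5X stocks) in Tris pH 8.0, 300 mM NaCl, BSA, Tween 20, TCEP. Compounds preincubated 2 h at 37 deg C, then glutathione donor/nickel acceptor beads added for 1 h at 37 deg C in dark.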
Six1-Eya2 blk – blocks human Six1 binding to Eya2; Q15475+O00167; AlphaScreen GST-Six1/His-Eya2 binding, biochemical; active compounds read low; activity change, % (no concentration beside the values); 360,000 compounds, 0.56% hits; AID 651725; in the data active = activity change below about -65%; inconclusive = mostly about -30% to -63%
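Six1/Eya2 binding was read as AlphaScreen signal after compounds were pinned into GST-Six1 plus His-tagged Eya2 (5X stock 250/500 nM) in pH 8.0 Tris/NaCl/TCEP buffer, beads added, then incubated 1 h, 37 C, dark.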
Hits are given with their value; i = inactive; ? = inconclusive; nt = no result given; [ ] = another dose, or the depositor's remark. In the library only some 10% were active in any assay of this set; here they are far more common. Unless noted, calls follow the shape of the dose curve; as a rule, active = well fitted inhibition curve with a large enough effect; inconclusive = small, poorly fitted or top-dose-only effect; inactive = no such curve, though single readings can be large or run the other way.

SMILES	HP1b chromo inh	JMJD2A Tudor	G9a block	BAZ2B block	CtBP-E1A inh	Six1-Eya2 blk
CCn1ncc(CNC(=O)CCCSc2nc(-c3ccco3)cc(C(F)(F)F)n2)c1C	i	i	16µM	i	i	i
COc1cc(Cl)c(C)cc1NC(=O)CSc1nc2c(c(=O)[nH]1)CCC2	i	i	?	i	nt	nt
COc1ccc(C(=O)CCN2CCCC(C)C2)cc1 (centres undefined)	i	i	25.1µM	i	i	i
O=C(NNS(=O)(=O)c1ccccc1[N+](=O)[O-])c1cccc(Br)c1	i	11.2µM	i	i	i	i
CC[N+](C)(CC)CCC(c1ccccc1)C1CCCCC1 (centres undefined)	?	?	?	50.1µM	i	i
N#CC1=C2N=C(N)c3ccccc3N2C2=C(C(=O)CCC2)C1c1ccc(F)cc1 (centres undefined)	i	?	i	i	i	i
COC(=O)CSC1=C(C#N)C(c2ccc(C(C)C)cc2)CC(=O)N1 (centres undefined)	i	i	?	i	i	i
COc1ccc(OC)c(/C=N/Nc2nc(C)cc(=O)[nH]2)c1	i	i	45µM	50µM	i	i
Oc1oc(C=Nc2ccc(F)cc2F)c2ccccc12	i	i	5µM	?	nt	i
Cc1ccc(O)c(C2=NNC(O)(C(F)(F)F)C2)c1 (centres undefined)	i	i	56µM	i	i	i
Cc1cccc(NC(c2nnc(-c3ccccc3)o2)c2ccc(F)cc2Cl)c1C (centres undefined)	i	i	i	i	nt	nt
O=C1NC2(CCCCC2)C(=O)N1/N=C/c1ccccc1Br	i	i	i	i	i	i
O=C(O)c1ccccc1SCC(=O)N1CCCCC1	i	i	i	i	i	i
CCOC(=O)C1CCN(C(=S)Nc2ccc(C)cc2)CC1	i	i	i	i	nt	i
CCSc1nnc(CNC(=O)C23CC4CC(CC(C4)C2)C3)n1Cc1ccccc1	i	?	32µM	i	i	i
CN(C)c1ccc(N/C=C/C(=O)c2ccco2)cc1	i	?	7.08µM	35.5µM	?	?
CCOc1ccc(C(=O)NCC(C)NC(=O)c2ccc(OCC)cc2)cc1 (centres undefined)	i	?	nt	?	i	i
Cc1ccc(-n2c(N)c(C(=O)N3CCCCC3)sc2=S)cc1	16µM	?	8.9µM	?	i	i
CC(C)C[C@@H](CNCC(=O)[C@H](Cc1c[nH]c2ccccc12)NC(=O)c1[nH]cnc1C(=O)N[C@@H](C)CN)NC(=O)c1nc[nH]c1C(=O)N[C@@H](C)C(=O)O	i	50µM	nt	nt	i	i
COc1ccc(S(=O)(=O)N2CN(Cc3ccco3)c3nc4ccccc4nc32)cc1	i	?	?	?	i	i
COc1ccc2cc(CN(C)C(=O)CN3C(=O)NC4(CCCC4)C3=O)ccc2c1	nt	nt	nt	nt	i	i
Cc1ccc(N=Nc2c(N)[nH]n3c(=O)c4c(nc23)CCCC4)cc1	nt	nt	i[12.7 µM]	i	nt	nt
C/C(=N\NC(=O)CCC(=O)NCc1ccccc1)c1ccco1	i	i	i	i	i	i
O=C(NCc1ccc(F)cc1)c1cc(C2CCCCN2C(=O)CCCc2ccccc2)on1 (centres undefined)	nt	nt	nt	nt	i	i
Nn1c(Cc2ccc(Br)cc2)n[nH]c1=S	?	7.1µM	2.2µM	?	i	i
SMILES	HP1b chromo inh	JMJD2A Tudor	G9a block	BAZ2B block	CtBP-E1A inh	Six1-Eya2 blk
Cc1cc(C(=O)NNC(=O)c2ccc(Cl)cc2)c2ccccc2n1	i	i	i[12.7 µM]	i	i	i
COc1ccc(N=CC=C2OC(C)(C)C(C)(C)O2)cc1OC	i	i	32µM	?	nt	i
CCN(CC)c1ccc(/C=N/Nc2nc(C)cc(=O)[nH]2)c(O)c1	i	i	i	i	-98	-92
S=C(NCc1ccccc1)NN1CCOCC1	i	i	i	i	i	i
O=C(N/N=C/c1ccccc1O)C1SCCCS1	i	?	i	79µM	-95	-92
CC1=NN(C(=S)Nc2ccccc2)C(C)(C)C1	i	i	32µM	i	i	i
O=C(COC(=O)c1ccc(S(=O)(=O)NCc2ccco2)cc1)Nc1ccccc1OC(F)F	i	i	50µM	i	i	i
CC(C)[C@H](NC(=O)c1ccco1)C(=O)Nc1ccc(N2CCCCCC2)cc1	nt	nt	nt	nt	i	i
Cc1cc(=O)[nH]c(NN=Cc2cc(Br)ccc2O)n1	i	79µM	nt	nt	-94	-89
CC(=O)c1ccc(OCC(O)CN(C)Cc2cccs2)cc1 (centres undefined)	?	7.9µM	3.5µM	50µM	i	i
COc1cccc2oc(SC)cc(=O)c12	nt	nt	i	nt	nt	nt
COc1ccc(C(=O)C2CCCN(Cc3cc(C)c(O)c(C)c3)C2)c(OC)c1 (centres undefined)	i	i	nt	i	i	i
CCOC(=O)c1cccc(NC(=O)N2CC(CC)Sc3ccccc32)c1 (centres undefined)	i	i	i	i	nt	nt
CCCCC(CCC(=O)Nc1cccc([N+](=O)[O-])c1)C(=O)O (centres undefined)	i	i	i	i	i	i
COc1ccc(OC)c(/C=C/c2nc3ccccc3c(=O)n2-c2ccc(F)c(Cl)c2)c1	i	i	i	i	nt	nt
CCCCN1C(=O)C(=O)N(CC(=O)NC2CCCc3ccccc32)C1=O (centres undefined)	?	5.01µM	i	i	i	i
NC(=O)c1c(N)sc2c1CCC2	i	i	nt	i	i	i
NNC(=O)[C@@H]1C[C@@H]1c1ccccc1	i	i	i	i	i	i
COc1ccc(N2CCN(C(=O)c3cc4c(C)nc5ccccc5c4o3)CC2)cc1	?	56µM	50µM	i	?	i

Screening data (PubChem BioAssay)
